# Source: PubChem BioAssay AID1730 (National Center for Advancing Translational Sciences (NCATS), 2009)
# Inconclusive results are not listed. Activity calls are given as the source filed them. The call rests on the fitted dose curve; in most records, active means well fitted inhibition curve with a large enough effect; inconclusive means small, poorly fitted or top-dose-only effect; inactive means no such curve, though single readings can be large or run the other way.
# Experiment: Counterscreen Assay for Inhibitors of the ERK Signaling Pathway using a Homogeneous Screening Assay
# Description: qHTS Assay for Inhibitors of the ERK Signaling Pathway using a Homogeneous Screening Assay
# NIH Chemical Genomics Center [NCGC]
# NIH Molecular Libraries Screening Centers Network [MLSCN]
# Assay Submitter (PI): Dr. Wei Zheng, NCGC/NIH
# The Ras/extracellular-signal-regulated kinase (ERK) mitogen activated protein (MAP) kinase signaling pathway (ERK1/2 cascade) plays is a key role in transmitting signals from the cell surface to the nucleus (Nishida and Gotoh 1993; Chang and Karin, 2001). The cascade is initiated by the small G-protein Ras, which recruits Raf […], where activation occurs. Alternatively, this pathway can be activated by elevating intracellular cAMP.
# Activation of the ERK pathway is essential in increased cell division and cell survival. Sustained and constitutive activation of the ERK pathway, however, has been linked to uncontrolled cell proliferation, increased cell survival, and tumor progression. Thus, the ERK has been as an attractive target for cancer chemotherapy in the past few years (Sebolt-Leopold and Herrera, 2004). […]
# Biotinylated rabbit IgG was used to perform a counter-screen in the context of an AlphaScreen assay kit provided by PerkinElmer. […] AC50 values were determined from concentration-response data modeled with the standard Hill equation. […]
# (10) Detect the assay plate in an EnVision plate reader (PerkinElmer) using the AlphaScreen detection mode. […]
row,Compound,outcome
1,CCN1C(=O)NC(=O)/C(=C/c2cc(C)n(-c3sc(C)c(C)c3C#N)c2C)C1=O,inactive
2,O=C1NC(=O)C(=Cc2ccccc2Oc2ccc(F)cc2)C(=O)N1,inactive
